# Laboratory results published in PubChem BioAssay (NCATS).
# Results filed as inconclusive are left out. Entries that show only a call come without a potency. Activity calls are given as the source filed them. Calls come from the whole dose curve; as a rule, active = well fitted curve in the direction sought with a large enough effect; inconclusive = small, poorly fitted or top-dose-only effect, or another doubt; inactive = no such curve, though single readings can be large; an effect the other way counts as inactive or inconclusive.
# Columns and labels:
# [1] = biological target: Aldehyde dehydrogenase, mitochondrial (Homo sapiens) (UniProt P05091); assay: qHTS for Inhibitors of the Aldehyde Dehydrogenase Family (ALDH2) Primary screen (AID 2061308); note: nearly all actives have a fitted effect of over 55% in size
# [2] = biological target: Retinaldehyde dehydrogenase 3 (Homo sapiens) (UniProt P47895); assay: qHTS for Inhibitors of the Aldehyde Dehydrogenase Family (ALDH1A3) Primary screen (AID 2061315)
Compound,Potency [1],Potency [2]
CCC[C@@H]1C[C@@H](C(=O)N[C@H](C(C)Cl)[C@H]2O[C@H](SC)[C@H](O)[C@@H](O)[C@H]2O)N(C)C1 (stereo partly drawn),inactive,inactive
O=C(O)c1ccc(-c2ccc3ncnc(NCC4CCCO4)c3c2)o1 (stereo not drawn),inactive,inactive
CCC(C(=O)NC(=O)NC(C)=O)c1ccccc1 (stereo not drawn),inactive,inactive
O=[S+]([O-])(c1ccc2c(c1)OCCO2)N1CCN([S+](=O)([O-])c2ccc(F)cc2Br)CC1,inactive,inactive
CCCn1c(-c2ccc(F)cc2)nc2c(NCCN(C(C)C)C(C)C)nc(C)nc21,inactive,inactive
O=[S+]([O-])(Nc1nccs1)c1ccc(NCc2cc(Cl)cc(Br)c2O)cc1,inactive,inactive
O=[S+]([O-])(c1ccc2c(c1)OCCO2)N1CCN([S+](=O)([O-])c2c(F)cc(F)cc2Br)CC1,inactive,inactive
O=C(Nc1nnc(-c2ccncc2)s1)Oc1ccc2ccccc2c1,inactive,inactive
Cc1ccc(NC(=O)CSc2nnc(-c3cccc([S+](=O)([O-])N4CCCC4)c3)n2-c2ccccc2)cc1,inactive,inactive
O=C(OCC#CCSc1nnc(-c2cc3ccccc3cc2O)o1)c1ccc(F)cc1,inactive,inactive
CCCCNc1nc(C)nc2c1nc(-c1ccccc1)n2CCN1CCCCC1,inactive,inactive
O=C1c2ccccc2C(=O)N1Cc1ccccn1,inactive,inactive
CCCCN(C)C(=O)Cn1nc(-c2cncnc2)ccc1=O,inactive,inactive
Cc1ccc(S(=O)(=O)Nc2cc(C(=O)Nc3nc(-c4ccccc4)cs3)ccc2Cl)cc1,inactive,inactive
